# Test results as given in the supplement of paper PMC8728848.
# This excerpt belongs to a sample that is enriched for the strongest signals.
# B1: Pwp2 (Candida glabrata) (protein)
# chain: MGSSHHHHHHSSGLVPRGSHMASKNPVELNNVCTFPNDYGRIPGFTVLVGRLGLLISASDYKELLRYPGAFLIATQDTMTTSPNFELTGFPFFTGLYGLTVFPLDLLVELRGYFVPPNSGQYTFTLSDSDDAAIIFLGNPSAFPCGDLQNWPKPSEEDITVTDHLFPSRTLYLIEGVAYPMRIAYYNGIGAGRLNAAFIDPSGTRHTNWEGYIWQYDPCSTCTYS
# How the values were obtained:
# Assay in all cases: glycan array binding signal (z-score within array); higher = stronger binding
# Conditions in all cases: glycan notation: IUPAC condensed, linker removed
# [1] = molecular target: Man(a1-2)Man(a1-3)[Man(a1-2)Man(a1-6)]Man
# How it was run: (§1)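 Columns mapping to the same glycan were averaged after glycan names were converted to IUPAC-condensed notation. The data come from 3228 arrays in the Consortium for Functional Glycomics database, limited to those with an available protein sequence. Binding is reported as a within-array Z-score averaged across arrays of one protein sequence and across linkers.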
# [2] = molecular target: Man(a1-2)Man(a1-3)[Man(a1-2)Man(a1-6)]Man(a1-6)[Man(a1-2)Man(a1-2)Man(a1-3)]Man
# How it was run: as §1
# [3] = molecular target: Man(a1-2)Man(a1-6)[Man(a1-3)]Man(a1-6)[Man(a1-2)Man(a1-2)Man(a1-3)]Man(b1-4)GlcNAc(b1-4)GlcNAc
# How it was run: as §1
# [4] = molecular target: Man(a1-3)[Man(a1-6)]Man(a1-6)[Man(a1-3)]Man
# How it was run: as §1
# [5] = molecular target: Neu5Ac(a2-3)Gal(b1-3)GalNAc(b1-3)Gal(a1-4)Gal(b1-4)Glc
# How it was run: as §1
# [6] = molecular target: Neu5Ac(a2-3)Gal(b1-3)GlcNAc(b1-3)Gal(b1-3)GlcNAc
# How it was run: as §1
# [7] = molecular target: Neu5Ac(a2-3)Gal(b1-3)GlcNAc6S
# How it was run: as §1
# [8] = molecular target: Neu5Ac(a2-3)Gal(b1-3)[Fuc(a1-4)]GlcNAc
# How it was run: as §1
# [9] = molecular target: Neu5Ac(a2-3)Gal(b1-3)[Fuc(a1-4)]GlcNAc(b1-3)Gal(b1-3)[Fuc(a1-4)]GlcNAc
# How it was run: as §1
# [10] = molecular target: Neu5Ac(a2-3)Gal(b1-4)GlcNAc(b1-2)Man(a1-3)[Neu5Ac(a2-3)Gal(b1-4)GlcNAc(b1-2)Man(a1-6)]Man(b1-4)GlcNAc(b1-4)[Fuc(a1-6)]GlcNAc
# How it was run: as §1
# [11] = molecular target: Neu5Ac(a2-3)Gal(b1-4)GlcNAc(b1-2)[Neu5Ac(a2-3)Gal(b1-4)GlcNAc(b1-6)]Man(a1-6)[Neu5Ac(a2-3)Gal(b1-4)GlcNAc(b1-2)Man(a1-3)][GlcNAc(b1-4)]Man(b1-4)GlcNAc(b1-4)GlcNAc
# How it was run: as §1
# [12] = molecular target: Neu5Ac(a2-3)Gal(b1-4)GlcNAc(b1-3)Gal(b1-4)GlcNAc(b1-6)[Gal(b1-3)]GalNAc
# How it was run: as §1
# [13] = molecular target: Neu5Ac(a2-3)Gal(b1-4)GlcNAc(b1-6)GalNAc
# How it was run: as §1
# [14] = molecular target: Neu5Ac(a2-3)Gal(b1-4)[Fuc(a1-3)]GlcNAc6S
# How it was run: as §1
# [15] = molecular target: Neu5Ac(a2-3)[GalNAc(b1-4)]Gal(b1-4)Glc
# How it was run: as §1
# [16] = molecular target: Neu5Ac(a2-3)[GalNAc(b1-4)]Gal(b1-4)GlcNAc(b1-3)GalNAc
# How it was run: as §1
# [17] = molecular target: Neu5Ac(a2-6)Gal(b1-4)GlcNAc(b1-2)Man(a1-3)[Neu5Ac(a2-6)Gal(b1-4)GlcNAc(b1-2)Man(a1-6)]Man(b1-4)GlcNAc(b1-4)[Fuc(a1-6)]GlcNAc
# How it was run: as §1
# [18] = molecular target: Neu5Ac(a2-6)Gal(b1-4)GlcNAc(b1-3)Gal(b1-4)GlcNAc(b1-3)[Neu5Ac(a2-6)Gal(b1-4)GlcNAc(b1-3)Gal(b1-4)GlcNAc(b1-6)]GalNAc
# How it was run: as §1
# [19] = molecular target: Neu5Ac(a2-6)Gal(b1-4)GlcNAc(b1-3)Gal(b1-4)[Fuc(a1-3)]GlcNAc(b1-3)Gal(b1-4)[Fuc(a1-3)]GlcNAc
# How it was run: as §1
# [20] = molecular target: Neu5Ac(a2-6)Gal(b1-4)GlcNAc(b1-6)[Gal(b1-3)]GalNAc
# How it was run: as §1
# [21] = molecular target: Neu5Ac(a2-6)Gal(b1-4)GlcNAc6S
# How it was run: as §1
# [22] = molecular target: Neu5Ac(a2-6)GalNAc(b1-4)GlcNAc6S
# How it was run: as §1
# [23] = molecular target: Neu5Ac(a2-8)Neu5Ac
# How it was run: as §1
# [24] = molecular target: Neu5Ac(a2-8)Neu5Ac(a2-8)Neu5Ac
# How it was run: as §1
# [25] = molecular target: Neu5Ac(a2-8)Neu5Ac(a2-8)Neu5Ac(a2-3)[GalNAc(b1-4)]Gal(b1-4)Glc
# How it was run: as §1
# [26] = molecular target: Neu5Gc(a2-3)Gal(b1-3)[Fuc(a1-4)]GlcNAc
# How it was run: as §1
# [27] = molecular target: Neu5Gc(a2-3)Gal(b1-4)GlcNAc
# How it was run: as §1
# [28] = molecular target: Neu5Gc(a2-8)Neu5Ac(a2-3)Gal(b1-4)GlcNAc
# How it was run: as §1
binder,measurement,setting,value
B1,glycan array binding signal (z-score),[1],-0.477
same,glycan array binding signal (z-score),[2],-0.722
same,glycan array binding signal (z-score),[3],-0.467
same,glycan array binding signal (z-score),[4],5.45
same,glycan array binding signal (z-score),[5],-0.307
same,glycan array binding signal (z-score),[6],-0.269
same,glycan array binding signal (z-score),[7],-0.456
same,glycan array binding signal (z-score),[8],0.549
same,glycan array binding signal (z-score),[9],4
same,glycan array binding signal (z-score),[10],0.96
same,glycan array binding signal (z-score),[11],4.22
same,glycan array binding signal (z-score),[12],1.44
same,glycan array binding signal (z-score),[13],4.01
same,glycan array binding signal (z-score),[14],0.309
same,glycan array binding signal (z-score),[15],0.443
same,glycan array binding signal (z-score),[16],0.085
same,glycan array binding signal (z-score),[17],1.79
same,glycan array binding signal (z-score),[18],-0.059
same,glycan array binding signal (z-score),[19],-0.077
same,glycan array binding signal (z-score),[20],3.56
same,glycan array binding signal (z-score),[21],-0.426
same,glycan array binding signal (z-score),[22],4.86
same,glycan array binding signal (z-score),[23],-0.04
same,glycan array binding signal (z-score),[24],-0.203
same,glycan array binding signal (z-score),[25],0.537
same,glycan array binding signal (z-score),[26],-0.072
same,glycan array binding signal (z-score),[27],0.982
same,glycan array binding signal (z-score),[28],-0.437
